Experimental findings from PubChem BioAssay AID1117299 (National Center for Advancing Translational Sciences (NCATS), 2015) are described below.

Where a structure was tested more than once in an assay, its records may differ in their call. The source made the active and inactive calls. Calls come from the whole dose curve.

The conditions of the assay: Ebola virus entry assay, green fluorescence channel.
In general, AC50 refers to the concentration at which the activity in the assay is half-maximal. On to `CO[C@H]1C[C@@H]2CC[C@@H](C)[C@@](O)(O2)C(=O)C(=O)N2CCCC[C@@H]2C(=O)O[C@H]([C@@H](C)C[C@@H]2CC[C@H](O)[C@H](OC)C2)CC(=O)[C@H](C)C=C(C)[C@@H](O)[C@@H](OC)C(=O)[C@H](C)C[C@H](C)C=CC=CC=C1C`, for which the AC50 is 17.7 µM (active).

On to `COC(=O)Nc1nc2ccc(C(=O)c3ccccc3)cc2[nH]1`, for which the AC50 was 6.11 µM (active).

On to `CCCSc1ccc2nc(NC(=O)OC)[nH]c2c1`, for which the call was inactive.

Take `CN(C)CCCN1c2ccccc2CCc2ccc(Cl)cc21`: the AC50 was 7.69 µM (active).

As for `CC[C@]1(O)C[C@@H]2CN(CCc3c([nH]c4ccccc34)[C@@](C(=O)OC)(c3cc4c(cc3OC)N(C)[C@H]3[C@@](O)(C(=O)OC)[C@H](OC(C)=O)[C@]5(CC)C=CCN6CC[C@]43[C@@H]65)C2)C1`, the concentration at half-maximal activity (AC50) is 0.137 µM (active).

As to `COc1cccc2c1C(=O)c1c(O)c3c(c(O)c1C2=O)C[C@@](O)(C(C)=O)C[C@H]3O[C@H]1C[C@H](N)[C@H](O)[C@H](C)O1`, the compound was classed as inactive.

On to `C[C@@H]1O[C@@H](O[C@H]2CC[C@@]3(C)[C@H](CC[C@@H]4[C@H]3C[C@@H](O)[C@]3(C)[C@@H](C5=CC(=O)OC5)CC[C@]43O)C2)C[C@H](O)[C@@H]1O[C@H]1C[C@H](O)[C@H](O[C@H]2C[C@H](O)[C@@H](O)[C@@H](C)O2)[C@H](C)O1` (stereo in doubt), for which the AC50 is 0.112 µM (active).

With `CC/C(=C(\c1ccccc1)c1ccc(OCCN(C)C)cc1)c1ccccc1`, the AC50 was 1.53 µM (active) and the compound was classed as inactive.

For the compound `CNCCCC12CCC(c3ccccc31)c1ccccc12`, the AC50 is 6.85 µM (active).

On to `CN1CCC[C@@H]1CCO[C@](C)(c1ccccc1)c1ccc(Cl)cc1`, for which the AC50 is 1.93 µM (active).

As for `CC[C@H]1OC(=O)[C@H](C)[C@@H](O[C@H]2C[C@@](C)(OC)[C@@H](O)[C@H](C)O2)C(C)[C@@H](O[C@@H]2O[C@H](C)C[C@H](N(C)C)[C@@H]2O)[C@](C)(OC)C[C@@H](C)C(=O)[C@H](C)[C@@H](O)[C@]1(C)O` (stereo partly specified), the AC50 is 5.44 µM (active).

For `CO[C@H]1C[C@@H]2CC[C@@H](C)[C@@](O)(O2)C(=O)C(=O)N2CCCC[C@@H]2C(=O)O[C@H]([C@H](C)C[C@@H]2CC[C@H](OCCO)[C@H](OC)C2)CC(=O)[C@H](C)C=C(C)[C@@H](O)[C@@H](OC)C(=O)[C@H](C)C[C@H](C)C=CC=CC=C1C`, the compound was called inactive.

In the case of `CCCNCC(O)COc1ccccc1C(=O)CCc1ccccc1` (stereo unspecified), the compound was called inactive.

Take `Cc1nnc(C(C)C)n1C1C[C@H]2CC[C@@H](C1)N2CC[C@H](NC(=O)C1CCC(F)(F)CC1)c1ccccc1` (stereo partly specified): the compound was called inactive.

`C[C@]12CC[C@@H]3c4ccc(O)cc4C[C@@H](CCCCCCCCCS(=O)CCCC(F)(F)C(F)(F)F)[C@H]3[C@@H]1CC[C@@H]2O` (stereo partly specified): the AC50 was 3.06 µM (active).
